MbtI inh: inhibitors of Mycobacterium tuberculosis siderophore enzyme MbtI; P9WFX0; purified MbtI enzyme, fluorescence intensity read-out; inhibition, % (concentration not given with the values); actives 0.89% (n = 100,000); AID 493033; in the data active = inhibition mostly above about 56%, no sharp cut-off; inactive = mostly below about 77%
Target sequence (P9WFX0 whole entry, looked up): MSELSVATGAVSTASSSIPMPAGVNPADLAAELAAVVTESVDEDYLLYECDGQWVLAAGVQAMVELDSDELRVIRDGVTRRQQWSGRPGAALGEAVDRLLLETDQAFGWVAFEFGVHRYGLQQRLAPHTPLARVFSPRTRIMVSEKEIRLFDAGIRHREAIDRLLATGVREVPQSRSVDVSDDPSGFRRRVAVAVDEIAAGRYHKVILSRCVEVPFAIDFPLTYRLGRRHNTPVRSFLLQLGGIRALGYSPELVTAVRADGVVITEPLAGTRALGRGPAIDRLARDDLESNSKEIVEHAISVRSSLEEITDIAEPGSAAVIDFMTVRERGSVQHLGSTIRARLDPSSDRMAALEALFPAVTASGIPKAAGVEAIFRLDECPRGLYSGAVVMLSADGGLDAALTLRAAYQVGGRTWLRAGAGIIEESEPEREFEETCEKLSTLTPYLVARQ
AID504770: E. coli YBA685 growth inhibition, screen for V. cholerae RctB inhibitors; AID 504770; z-score (no concentration beside the values); E. coli YBA685 rctB-dependent plasmid, OD600 growth, 3 h; active compounds read low; actives 0.27% (n = 130,000); in the data active = z-score below about -2, passing the limit was not always enough
MenB inh: blocks the Mycobacterium tuberculosis MenB enzyme; MenB enzyme assay, absorbance read-out; actives 0.43% (n = 100,000); AID 540299; inhibition, % (test concentration not listed); in the data active = inhibition above about 21%, passing the limit was not always enough
Polio RdRp inh: inhibitors of poliovirus RNA polymerase binding and polymerization; poliovirus polymerase elongation, fluorescence polarization; active compounds read low; % elongation, % (compound at 16.7 µg/mL); actives 0.66% (n = 150,000); AID 588519; in the data active = % elongation below about 90%
Active calls of the source: *; ! = not confirmed by another sample. Only some compounds are listed: those with a hit (about 1.4% of all), similar ones and a draw of the others.

Results for CN1C(=O)C2C=CC=CC2NC1=S (stereo unspecified) ?
MbtI inh: 43.6; AID504770: 0.5; MenB inh: -73.3; Polio RdRp inh: 87.0*

How did COc1cccc(CN(C)C(=O)c2ccc3c(c2)NC(=O)CS3)c1 do in these assays?
MbtI inh: 2.0; AID504770: -0.95; MenB inh: -9.2; Polio RdRp inh: 99.0

What do the screens show for `COC(=O)c1ccccc1NC(=O)COC(=O)C1=NNC(=O)CC1`?
MbtI inh: 2.2; AID504770: 0.55; MenB inh: -5.3; Polio RdRp inh: 112.0

Results for CCOC(=O)c1c(-c2ccccc2)csc1NC(=O)c1cc(-c2ccc(Br)cc2)on1 ?
Polio RdRp inh: 78.0*

Results for O=c1oc2c(O)c(O)cc3c(=O)oc4c(O)c(O)cc1c4c23 ?
MbtI inh: 25.8; AID504770: 0.1; MenB inh: -4.7; Polio RdRp inh: 83.0*

What do the screens show for `O=C(N1CCOCC1)N1CCN(c2ccccc2)CC1`?
MbtI inh: 2.2; AID504770: -0.2; MenB inh: 36.3*; Polio RdRp inh: 99.0

What do the screens show for `CCOc1ccccc1N1CCN(CC(=O)C(C#N)c2nc(C)cs2)CC1` (stereo unspecified)?
MbtI inh: 11.6; AID504770: -0.2; MenB inh: -7.5; Polio RdRp inh: 103.0

How did COC(=O)c1c(NC(=O)C2CCCC2)sc2c1CCCC2 do in these assays?
AID504770: 2.55; MenB inh: -15.9; Polio RdRp inh: 82.0*

How did Brc1ccccc1C=Nc1cccc2cnccc12 do in these assays?
MbtI inh: 3.4; AID504770: 2.1; Polio RdRp inh: 81.0*

What do the screens show for `O=c1c(=Nc2ccccc2O)c(=O)c2ccccc12`?
AID504770: -0.9; MenB inh: -8.1; Polio RdRp inh: 95.0

Results for CCn1nc(C)cc1C(=O)Sc1ccc(C(F)(F)F)cn1 ?
AID504770: -0.3

Results for O=C1CC(c2nnc(Cc3cccc(Cl)c3)o2)CN1c1ccccc1 (stereo unspecified) ?
Polio RdRp inh: 103.0

What do the screens show for `Cn1ncc(Br)c1C(=O)NN`?
AID504770: 0.2; MenB inh: -6.7; Polio RdRp inh: 107.0

Results for COc1cc(-c2ccc(/C=C3\SC(=N)N(c4nccs4)C3=O)o2)c(OC)cc1Cl ?
MbtI inh: 56.1*; AID504770: -0.05; MenB inh: -29.0; Polio RdRp inh: 113.0

Results for Nc1ccc(N2CCOCC2)c(N)c1 ?
MbtI inh: 35.2; AID504770: 0.25; MenB inh: -43.1; Polio RdRp inh: 56.0*

Results for O=C(NCc1ccccc1)C1CCC1 ?
AID504770: -0.45; MenB inh: -3.3; Polio RdRp inh: 102.0

How did O=C(COC(=O)c1ccccc1NCc1ccco1)c1ccc2[nH]c(=O)[nH]c2c1 do in these assays?
MbtI inh: -196.0; AID504770: 0.9; MenB inh: 0.7; Polio RdRp inh: 44.0*

Results for S=c1[nH]nc(Cc2cccc3ccccc23)n1/N=C/c1ccco1 ?
MbtI inh: 64.8*; AID504770: 0.75; MenB inh: -36.7; Polio RdRp inh: 99.0

Results for CC(OC(=O)C1=NNC(=O)CC1)C(=O)Nc1ccccc1-c1ccccc1 (stereo unspecified) ?
MbtI inh: -7.9; AID504770: -0.65; MenB inh: -69.6; Polio RdRp inh: 102.0

What do the screens show for `Fc1ccc(-c2onc3ccc(-c4ccn[nH]4)cc23)cc1`?
AID504770: 0.2

What do the screens show for `CN(C)c1ccc(/C=C2\C(=O)N(c3ccccc3)N=C2C(=O)O)cc1`?
MbtI inh: -49.0; AID504770: -0.05; MenB inh: -242.6; Polio RdRp inh: 99.0

What do the screens show for `Cc1cc(C)cc(NC(=O)Cc2cccs2)c1`?
AID504770: -0.55; MenB inh: -5.5; Polio RdRp inh: 106.0

What do the screens show for `O=C(CC(c1cccs1)N1Cc2ccccc2C1=O)NCc1ccc(CN2CCOCC2)o1` (stereo unspecified)?
MbtI inh: -11.4; AID504770: -0.25; MenB inh: -2.5; Polio RdRp inh: 102.0

Results for Cc1nn(C)c2c1S(=O)(=O)N=C(SCc1c(F)cccc1Cl)S2 ?
MbtI inh: 84.0*; AID504770: 1.55; MenB inh: -6.9; Polio RdRp inh: 88.0*

What do the screens show for `O=C(NC(=S)NCc1ccccc1)C1CCCC1`?
MbtI inh: 75.8*; AID504770: 0; MenB inh: -24.3; Polio RdRp inh: 99.0

How did O=C1CC(c2n[nH]c(=S)o2)CN1c1ccc(Cl)cc1 (stereo unspecified) do in these assays?
MbtI inh: 81.8*; AID504770: -0.25; MenB inh: 17.0; Polio RdRp inh: 99.0

How did O=c1[nH]c(NCCO)nc2ccccc12 do in these assays?
MbtI inh: 91.1; AID504770: -1.75; MenB inh: -13.1; Polio RdRp inh: 105.0

Results for O=C(CSc1cccc[n+]1[O-])c1cc2ccccc2o1 ?
MbtI inh: 97.8*; AID504770: 0.15; Polio RdRp inh: 99.0

What do the screens show for `COc1ccc(C(=O)NCCn2cc(SCC(=O)Nc3ccccc3)c3ccccc32)cc1`?
MbtI inh: -5.3; AID504770: -2.45*; MenB inh: -17.7; Polio RdRp inh: 102.0

What do the screens show for `CC[C@@H](C)C(=O)O[C@H]1[C@H](O)[C@H]2[C@@H](CN3C[C@@H](C)CC[C@H]3[C@@]2(C)O)C2C[C@]34O[C@@]5(O)[C@@H](OC(=O)C(C)(O)CC)CC[C@@]3(C)[C@@H]5[C@@H](OC(C)=O)[C@@H](OC(C)=O)[C@H]4[C@@]21O` (stereo partly specified)?
MbtI inh: -13.6; MenB inh: -3.0; Polio RdRp inh: 103.0

Results for CN(C)S(=O)(=O)c1ccc(=S)[nH]c1 ?
MbtI inh: 94.8*; AID504770: -0.75; MenB inh: -52.6; Polio RdRp inh: 96.0

Results for O=C1/C(=C/c2ccccc2)N=C2CCCCCN12 ?
MbtI inh: -2.4; AID504770: 0.4; MenB inh: 0.6; Polio RdRp inh: 99.0

How did Cc1cccc(NC(=O)c2oc3ccccc3c2NC(=O)Cc2coc3c(C)c(C)ccc23)c1 do in these assays?
Polio RdRp inh: 119.0

Results for OC1(CCC2(O)CCCC2)CCCC1 ?
MbtI inh: -4.8; AID504770: 1.45; MenB inh: 28.2*; Polio RdRp inh: 100.0

Results for COC(=O)c1sc(NC(=O)CSc2n[nH]c(-c3cccs3)n2)c(C(=O)OC)c1C ?
MbtI inh: -0.4; AID504770: 0.2; MenB inh: -12.0; Polio RdRp inh: 121.0

What do the screens show for `CN(C)C(=S)SSC(=S)N(C)C`?
MbtI inh: 86.6*; AID504770: -0.85; MenB inh: 7.6; Polio RdRp inh: 101.0

How did CC(=O)NCCN=Cc1c(O)[nH]c(=O)[nH]c1=O do in these assays?
MbtI inh: 14.4; AID504770: 0.45; MenB inh: -27.9; Polio RdRp inh: 103.0

What do the screens show for `Cc1ccc(C=C2C(=O)NC(=O)NC2=O)cc1`?
MbtI inh: 22.0; AID504770: -4.7*; MenB inh: -54.5; Polio RdRp inh: 99.0

What do the screens show for `CN(C)C(=O)CSc1ccccc1C(=O)O`?
MbtI inh: 4.5; AID504770: 0.8; MenB inh: -17.4; Polio RdRp inh: 106.0

How did COc1ccc(F)cc1S(=O)(=O)Nc1ccc2c(c1)oc1ccc(S(=O)(=O)N3CCCC3)cc12 do in these assays?
MbtI inh: -8.2; AID504770: -1.25; MenB inh: -32.0; Polio RdRp inh: 102.0

Results for CSc1ncc2c(n1)-c1ccccc1N(C)S2(=O)=O ?
MbtI inh: 65.2; AID504770: -0.9; MenB inh: 0.5; Polio RdRp inh: 101.0

Results for CSc1nc(-c2ccco2)nn1S(C)(=O)=O ?
MbtI inh: 84.3*; AID504770: 2.55; MenB inh: -3.4; Polio RdRp inh: 100.0

What do the screens show for `C=C/C=C(\C=C(C)C)N(C(=O)NC1CCCCC1)C1=NCCCS1`?
MbtI inh: -1.1; AID504770: -1.3; MenB inh: 28.9*; Polio RdRp inh: 102.0
